# Screens (PubChem BioAssay)
# HPGD block: qHTS Assay for Inhibitors of HPGD (15-Hydroxyprostaglandin Dehydrogenase). purified HPGD, NADH fluorescence kinetic, PGE2 substrate. Potency, µM, inactives show at the top dose activity change, negative = inhibition, most hits filed as inhibitors. 150,000 tested, 4.3% active
#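 20 nM HPGD preincubated 15 min at room temperature with compound in 50 mM Tris-HCl pH 8, 0.01% Tween 20. Started with 1 mM NAD+ and 30 uM prostaglandin E2; NADH fluorescence (360/450 nm) read 5 times over 30-s intervals, last minus first.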
# Tau fibril FP: qHTS for Inhibitors of Tau Fibril Formation, Fluorescence Polarization; Microtubule-associated protein tau (Homo sapiens), P10636; K18 P301L tau heparin fibrillization, Alexa594 FP, 6 h; Potency, µM (highest dose often 57.7 µM), inactives show at the highest dose activity, negative = inhibition, actives largely listed as inhibitors; 280,000 tested, 0.39% active; AID 1468, 2008; active means well fitted curve in the direction sought with a large enough effect; inconclusive means small, poorly fitted or top-dose-only effect, or another doubt; inactive means no such curve, though single readings can be large; an effect the other way counts as inactive or inconclusive; further: nearly all actives have a fitted effect of over 55% in size
# Target sequence (P10636 561-689 P618L limits assumed): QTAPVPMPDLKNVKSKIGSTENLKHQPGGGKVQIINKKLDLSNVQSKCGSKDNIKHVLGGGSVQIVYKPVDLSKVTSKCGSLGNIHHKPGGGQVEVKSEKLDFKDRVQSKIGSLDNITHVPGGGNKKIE
#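 Human tau K18 […] P301L fragment, 15 uM unlabeled plus 0.24 uM Alexa 594-labeled tau (final), with compound and 20 uM heparin in 100 mM sodium acetate pH 7; 6 hr at 37 C, then Alexa 594 FP read.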
# ALDH1A1 block: qHTS Assay for Inhibitors of Aldehyde Dehydrogenase 1 (ALDH1A1); Aldehyde dehydrogenase 1A1 (Homo sapiens), P00352; Purified ALDH1A1, NADH fluorescence, propionaldehyde substrate; Potency, µM (top dose mostly 75.3 µM), for the others: top-dose activity, negative = inhibition, hits mostly inhibitors; 220,000 tested, 7.3% active; AID 1030, 2008;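 further: plate controls were no enzyme wells and a reference inhibitor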
# Target sequence (P00352 whole entry, looked up): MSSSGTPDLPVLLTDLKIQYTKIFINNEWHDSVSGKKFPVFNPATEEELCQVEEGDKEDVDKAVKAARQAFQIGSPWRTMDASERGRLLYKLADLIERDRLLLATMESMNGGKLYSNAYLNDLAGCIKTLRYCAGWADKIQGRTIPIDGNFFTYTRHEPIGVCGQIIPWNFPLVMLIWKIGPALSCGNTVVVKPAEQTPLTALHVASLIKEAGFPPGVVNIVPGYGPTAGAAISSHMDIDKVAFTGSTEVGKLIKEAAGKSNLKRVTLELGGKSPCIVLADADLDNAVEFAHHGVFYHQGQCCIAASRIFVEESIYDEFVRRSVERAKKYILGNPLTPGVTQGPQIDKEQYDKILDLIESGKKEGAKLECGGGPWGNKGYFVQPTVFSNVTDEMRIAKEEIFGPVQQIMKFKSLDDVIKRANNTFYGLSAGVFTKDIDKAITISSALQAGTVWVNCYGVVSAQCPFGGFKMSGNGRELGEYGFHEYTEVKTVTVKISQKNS
# Tau fibril ThT: qHTS for Inhibitors of Tau Fibril Formation, Thioflavin T Binding; Potency, µM (doses to about 57.4 µM), for the others: at the highest dose activity, negative = inhibition, usual class: inhibitors; 270,000 tested, 2.1% active; recombinant tau K18 P301L, heparin-induced fibrillization, ThT fluorescence; AID 1460, 2008; Microtubule-associated protein tau (Homo sapiens), P10636; active means well fitted curve in the direction sought with a large enough effect; inconclusive means small, poorly fitted or top-dose-only effect, or another doubt; inactive means no such curve, though single readings can be large; an effect the other way counts as inactive or inconclusive; further: nearly all actives have a fitted effect of over 55% in size
#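 K18 P301L tau (15 uM + 0.24 uM Alexa 594-tagged), heparin 20 uM, NaOAc pH 7, 6 h 37 C; ThT 30 uM, 1 h RT, ex 450/em 510 nm.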
# Tau fluor cs: Counterscreen qHTS for Inhibitors of Tau Fibril Formation, Fluorescence Polarization. tau K18 P301L (four-repeat tau fragment) Alexa594 fluorescence, heparin fibrillization. Potency, µM (titrated, usually from 57.7 µM), for the others: at the top dose activity change, negative = decrease. 280,000 tested, 0.93% active. AID 1463, 2008; active means well fitted curve in the direction sought with a large enough effect; inconclusive means small, poorly fitted or top-dose-only effect, or another doubt; inactive means no such curve, though single readings can be large; an effect the other way counts as inactive or inconclusive; further: nearly all actives have a fitted effect of over 55% in size
#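 Human K18 P301L tau (15 uM unlabeled plus 0.24 uM Alexa 594-labeled, final) in 100 mM sodium acetate pH 7 was mixed with compound and 20 uM heparin and incubated 6 hr at 37 C.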
# KDM4E inh: qHTS Assay for Inhibitors of Human Jumonji Domain Containing 2E (JMJD2E). JMJD2E catalytic domain, FDH-coupled NADH fluorescence (FDH is formaldehyde dehydrogenase). Potency, µM (series often up to 57.1 µM), for inactives: top-dose activity change, negative = inhibition, usual class: inhibitors. 230,000 tested, 1.6% active. AID 2147, 2009;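 further: 0% = wells with enzyme and -100% = buffer wells without enzyme; nearly all actives have a fitted effect of over 50% in size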
# The depositor's hits bear a star; ? = inconclusive; . = no result given; [ ] = another dose, or the depositor's remark. A selection: hits, their analogues and other compounds. The true share with any hit is near 9.9%. Unless noted, the call rests on the fitted dose curve; in most records, active means well fitted inhibition curve with a large enough effect (not every such curve was filed as active); inconclusive means small, poorly fitted or top-dose-only effect, or another doubt; inactive means no such curve, though single readings can be large or run the other way. Unless noted, on the % scale 0 is the no-effect control and ±100 the full control effect; potency means the concentration at half of the fitted maximal effect.
SMILES,HPGD block,Tau fibril FP,ALDH1A1 block,Tau fibril ThT,Tau fluor cs,KDM4E inh
CC(=O)N1CCC(N(Cc2ccc(C)o2)C(=O)Nc2ccc(C)cc2)CC1,.,0%,.,-6%,-6%,.
Cc1ccc(C(=O)O)cc1NC(=S)NC(=O)c1ccc(-c2ccccc2)cc1,.,-4%,14µM*,?,10%,-16%
Cc1ccc(-n2c(=O)c3cccnc3n2CC(=O)Nc2cccc(C)c2C)cc1,.,-7%,.,5%,-7%,.
O=C(N/N=C/c1cn(Cc2ccccc2)c2ccccc12)c1cccnc1,-19%,14%,14µM*,?,?,-18%
CCOC(=O)C1=C(N)Oc2ccc(Br)cc2C1C(C#N)C(=O)OCC (stereo not given),.,0%,16µM*,-10%,-5%,.
CCN(CC)S(=O)(=O)c1ccc2c(c1)N(CC(=O)Nc1cccc(C#N)c1)C(=O)CO2,.,-10%,.,4%,?,.
O=c1/c(=C/c2ccco2)sc2nc(-c3ccccc3Br)nn12,?,?,?,?,-28%,25µM*
CCOc1ccc(C(C)=O)cc1CSc1nc2nc(C)cc(C)n2n1,.,-5%,?,-10%,-9%,-2%
CCCc1cc(Nc2ccccc2OCC)n2ncnc2n1,7.1µM*,1%,10%,-16%,-8%,-8%
COc1ccc(C2=CSC(/N=C/c3ccc(F)cc3)=NN2)cc1,-5%,-4%,13%,14µM*,?,-4%
CC(C1CC2CCC1C2)n1c(-c2ccco2)n[nH]c1=S (stereo not given),.,-3%,14µM*,-6%,-3%,?
O=[N+]([O-])c1ccccc1/C=C/C=N/n1c(-c2ccco2)n[nH]c1=S,.,-3%,-7%,-2%,-8%,4%
O=C(NCCCN1CCOCC1)C(=O)N/N=C/c1ccccc1O,.,1%,.,-8%,-2%,11µM*
O=S(=O)(c1ccc(Cl)c(NC(=S)Nc2ccccc2N2CCOCC2)c1)N1CCOCC1,-8%,4%,20µM*,3%,-1%,3%
O=C(O)CCCCCNC(=O)c1cccc(Br)c1,-10%,-9%,10%,-6%,-5%,-3%
Cc1ccc(S(=O)(=O)/N=C(/c2ccc(F)cc2)N2CCCCC2)cc1,-9%,0%,25µM*,-3%,-2%,-3%
CCOC(=O)c1cccc(NC(=O)c2cc3c(=O)n(Cc4ccccc4)ccc3nc2C)c1,.,-4%,.,-12%,-9%,.
O=C(CSc1cnc2ccccc2n1)c1ccc(F)cc1,-28%,-11%,25µM*,14µM*,-15%,-11%
CC(=O)NC(Cc1cccc(F)c1)C(=O)NC1CCN(C(=O)c2ccc(C)cc2)CC1 (stereo not given),.,8%,14µM*,-6%,-3%,-14%
CNc1ncnc2c1ncn2[C@H]1C[C@H](OP(=O)(O)O)[C@@H](COP(=O)(O)O)O1,-11%,3%,7%,1%,1%,-11%
C/C(=N\NS(=O)(=O)c1cccc([N+](=O)[O-])c1)c1cccnc1,.,0%,?,-8%,-8%,-21%
Cc1onc(-c2ccccc2Cl)c1C(=O)O/N=C(\N)c1ccc([N+](=O)[O-])o1,.,12%,13µM*,-9%,?,-1%
CC(=O)/C(C#N)=C1\NC(=O)C(Cc2ccccc2C)S1 (stereo not given),.,.,.,.,.,3%
CCN(CC(=O)Nc1sc2c(c1C#N)CCCC2)Cc1nc2ccccc2c(=O)[nH]1,.,1%,?,-12%,-18%,0%
COCCCN(C(=S)NC(=O)C(C)(C)C)c1c(N)n(Cc2ccccc2)c(=O)[nH]c1=O,.,-9%,28µM*,?,-12%,-17%
SMILES,HPGD block,Tau fibril FP,ALDH1A1 block,Tau fibril ThT,Tau fluor cs,KDM4E inh
COc1ccc(O)c(-c2cc(-c3ccccc3[N+](=O)[O-])[nH]n2)c1,22µM*,5%,0%,?,?,-2%
CN(C)c1ccc(N2C(=O)CC(Nc3ccc(N4CCOCC4)cc3)C2=O)cc1 (stereo not given),1%,0%,?,14µM*,-15%,-25%
C[C@@H](C(=O)O)[C@@H]1C[C@@]1(C)[C@@H](NC(=O)OCc1ccccc1)c1ccccc1,-1%,7%,-9%,-4%,-6%,4%
Clc1ccc(C2CC(c3ccccc3)Nc3ncnn32)cc1 (stereo not given),0%,5%,1%,-2%,1%,0%
COC(=O)C1=C(C)N(CCc2ccc(OC)cc2)C(=O)C1,-30%,-4%,10µM*,-5%,-2%,2%
COc1ccc2nc(SCC(=O)Nc3ccc(S(=O)(=O)Nc4nccc(C)n4)cc3)[nH]c2c1,28µM*,1%,?,-23%,-9%,-3%
CCOC(=O)c1ccc(NC(=O)C2=C(C)C(=O)OC23CCCCCC3)cc1,.,8%,.,-7%,-22%,.
CC(C)(C)SCCNC(=O)/C=C/c1cccc([N+](=O)[O-])c1,-7%,5%,14µM*,-2%,-1%,4%
Cn1c(=O)c2c(nc(CN3CCOCC3)n2CCCc2ccccc2)n(C)c1=O,-4%,2%,-5%,-2%,1%,-1%
CCOC(=O)c1noc2ncn(Cc3ccc([N+](=O)[O-])cc3)c(=O)c12,.,3%,.,2%,2%,.
CC(=O)N1CCC2(CCCN(c3cccc(-c4ccccc4)c3)C2)CC1,-22%,.,?,.,.,.
COC(=O)c1ccc(NC(=O)c2ccccc2-c2ccccc2C(=O)O)cc1,.,3%,7%,1%,-3%,1%
COc1ccccc1N1Cc2ccccc2C1,?,-4%,8.9µM*,?,-17%,-23%
Cc1ccc(C(=O)NC(=S)Nc2cccc3nsnc23)cc1,-4%,?,8%,13µM*,-22%,22%
COCCCNC(=O)c1ccc2c(c1)OCO2,6.3µM*,11%,-2%,6%,7%,-3%
CN1OC2C(=O)N(c3ccccc3)C(=O)C2C1c1ccc(F)cc1 (stereo not given),.,-7%,8.9µM*,-12%,-18%,-5%
O=C(Nc1ccccc1N1CCCC1)c1cc2ccccc2o1,-23%,11%,28µM*,?,?,?
C=CCOC(=O)N[C@@H](c1ccccc1)[C@@H](C)[N+](=O)[O-],-4%,4%,9%,2%,-3%,8%
Cc1ccc(C(c2c(C)[nH][nH]c2=O)c2c(C)[nH][nH]c2=O)cc1[N+](=O)[O-],-18%,4%,-7%,-14%,-13%,2%
